We go through 28 compounds from PubChem BioAssay (Tox21).

Structures are written as SMILES. Values without a mark were called inactive. Results filed as inconclusive are left out. Calls of active or inactive are those of the source. Unless noted, the call rests on the fitted dose curve; in most records, active means well fitted curve in the direction sought with a large enough effect in the repeat runs; inconclusive means weak or mixed curves; inactive means no such curve, though single readings can be large; an effect the other way counts as inactive or inconclusive.

The nature of assay [1]: qHTS assay to identify small molecule agonists of the estrogen receptor alpha (ER-alpha) signaling pathway in the presence of an antagonist - cell viability counter screen (AID 1259386).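 Further: series mostly up to about 92 µM; cells exposed to compounds for 22 h at 37 °C before the viability read; nearly all actives have a fitted effect of over 30% in size.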 In a few lines: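 Viability counter screen using VM7Luc4E2 (full-length ER-alpha, four ERE-luciferase). The cells were treated with compounds alongside ICI-182,780 10.0nM for 22hr, and live-cell protease fluorescence was quantified with CellTiter-Fluor.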
(In general: Quantitative high-throughput screening tests each substance at several concentrations.)

The target in assay [2] is Progesterone receptor (Homo sapiens) (UniProt P06401). Kind of assay: qHTS assay to identify small molecule antagonists of the progesterone receptor (PR) signaling pathway (AID 1346795; active means well fitted inhibition curve with a large enough effect in the signal ratio in the repeat runs, not every such curve was filed as active; the % refers to the signal ratio; further: potency means the concentration at half of the fitted maximal effect). In outline:
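Screening used a GripTite HEK293T line with PR-responsive UAS-beta-lactamase. Cells were challenged with compound in the presence of 1 nM R5020 final for 16 hr at 37C; B/G FRET substrate, 2 hr room temperature, fluorescence.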

Assay [3] is described as follows: qHTS assay to identify small molecule agonists of the progesterone receptor (PR) signaling pathway - cell viability counter screen (AID 1346799; calls by dose curve; further: nearly all actives have a fitted effect of over 45% in size; further: potency means the concentration at half of the fitted maximal effect). In a few lines:
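Using the same plates as the PR reporter screen, HEK293T PR-UAS-bla cells received compounds for 16 hr at 37C and were then lysed with CellTiter-Glo; luminescence was read 30 min later at room temperature.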

Assay [4] in a line: qHTS assay to identify small molecule antagonists of the TGF-beta/Smad signaling pathway - cell viability counter screen (AID 1346824). Further: nearly all actives have a fitted effect of over 50% in size. In outline: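 SBE-bla HEK 293T cells were plated overnight at 37 C, then given compounds in DMSO plus TGF-beta1 (added as 0.25 ng/mL solution) for 5 hr. After the bla read, CellTiter-Glo was added to the same wells and luminescence read after 30 min at room temperature.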

Assay [5] in a line: qHTS assay to identify small molecule agonists of the TGF-beta/Smad signaling pathway - cell viability counter screen (AID 1346829). Further: top concentration of the series differs between compounds; nearly all actives have a fitted effect of over 45% in size. In outline: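 Same-well cytotoxicity: CellTiter-Glo added after the 2 hr room-temperature beta-lactamase substrate step, luminescence measured 30 min later; cells had 5 hr of compound at 37 C.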
A short description of assay [6]: qHTS assay to identify small molecule agonists of the TGF-beta/Smad signaling pathway (AID 1346859; active means well fitted activation curve with a large enough effect in the signal ratio in the repeat runs, not every such curve was filed as active; the % refers to the signal ratio; further: series mostly up to about 77 µM). In outline:
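Beta-lactamase reporter activity downstream of Smad binding elements was measured in stably transfected HEK 293T cells; compounds were incubated for 5 hr, substrate for 2 hr at room temperature.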

Assay [7] addresses Thyrotropin-releasing hormone receptor (Homo sapiens) (UniProt P34981). As to the kind of experiment: qHTS assay to identify small molecule antagonists of the thyrotropin-releasing hormone receptor (TRHR) signaling pathway (AID 1346877; active means well fitted inhibition curve with a large enough effect in the repeat runs, not every such curve was filed as active; further: series mostly up to about 51 µM). In outline:
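Following an 18 h incubation at 37 °C and a 2 h calcium dye load, TRHR-HEK293 cells were exposed to compound (5 min, room temperature) and challenged with TRH, 1 nM final.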

Assay [8] has the same target. Kind of assay: qHTS assay to identify small molecule agonists of the thyrotropin-releasing hormone receptor (TRHR) signaling pathway (AID 1346891; calls by dose curve;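 further: HEK293 cells expressing TRHR with calcium dye readout; series mostly up to about 58 µM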). In outline: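 Overnight-plated (18 h, 37 °C, 5% CO2) TRHR-Hek293 cells; 2 h calcium dye at 37 °C; compound in DMSO; 3-min kinetic fluorescence read.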
A short description of assay [9]: qHTS assay to identify small molecule antagonists of the progesterone receptor (PR) signaling pathway - cell viability counter screen (AID 1346798). Further: series mostly up to about 92 µM; nearly all actives have a fitted effect of over 50% in size. In a few lines:
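Measures cytotoxicity in parallel with the PR antagonist reporter read: HEK293T PR-UAS-bla cells get compound and R5020 for 16 hr, and remaining viable cells are quantified by CellTiter-Glo luminescence.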

Assay [10] has as its target Progesterone receptor (Homo sapiens) (UniProt P06401). As to the kind of experiment: qHTS assay to identify small molecule agonists of the progesterone receptor (PR) signaling pathway (AID 1346784; calls by dose curve; further: nearly all actives have a fitted effect of over 30% in size). In outline: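 Seed PR-UAS-bla HEK 293T cells (2% charcoal-stripped FBS), incubate 6 hr at 37C; add compounds in DMSO, 16 hr at 37C; add LiveBLAzer B/G substrate, 2 hr RT; read fluorescence intensity.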

Progesterone receptor (Homo sapiens), sequence (P06401 whole entry, looked up): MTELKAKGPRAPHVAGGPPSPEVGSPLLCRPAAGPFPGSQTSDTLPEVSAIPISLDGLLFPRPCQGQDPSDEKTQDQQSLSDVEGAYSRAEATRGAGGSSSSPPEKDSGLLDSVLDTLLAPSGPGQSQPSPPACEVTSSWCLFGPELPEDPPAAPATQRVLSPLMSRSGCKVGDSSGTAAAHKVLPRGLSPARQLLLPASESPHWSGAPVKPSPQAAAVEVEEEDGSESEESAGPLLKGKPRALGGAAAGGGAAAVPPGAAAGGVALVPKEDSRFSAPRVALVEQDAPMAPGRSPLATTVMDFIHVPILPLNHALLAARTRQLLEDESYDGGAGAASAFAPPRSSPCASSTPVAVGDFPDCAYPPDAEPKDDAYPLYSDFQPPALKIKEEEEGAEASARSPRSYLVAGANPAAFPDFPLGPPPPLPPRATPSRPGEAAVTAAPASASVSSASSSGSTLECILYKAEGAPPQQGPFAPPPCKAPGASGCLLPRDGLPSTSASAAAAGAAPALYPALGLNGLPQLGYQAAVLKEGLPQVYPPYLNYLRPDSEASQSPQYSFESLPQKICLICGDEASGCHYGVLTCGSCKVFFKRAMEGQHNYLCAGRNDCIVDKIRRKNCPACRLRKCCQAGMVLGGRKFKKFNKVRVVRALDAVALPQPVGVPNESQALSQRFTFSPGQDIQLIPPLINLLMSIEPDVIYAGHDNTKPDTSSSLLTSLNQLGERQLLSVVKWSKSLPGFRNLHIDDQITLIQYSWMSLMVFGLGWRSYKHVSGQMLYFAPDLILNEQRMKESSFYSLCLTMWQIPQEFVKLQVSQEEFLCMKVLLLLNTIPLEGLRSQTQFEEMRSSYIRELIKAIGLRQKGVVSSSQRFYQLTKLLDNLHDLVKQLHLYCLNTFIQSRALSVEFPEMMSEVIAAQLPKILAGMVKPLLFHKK
Thyrotropin-releasing hormone receptor (Homo sapiens), sequence (P34981 whole entry, looked up): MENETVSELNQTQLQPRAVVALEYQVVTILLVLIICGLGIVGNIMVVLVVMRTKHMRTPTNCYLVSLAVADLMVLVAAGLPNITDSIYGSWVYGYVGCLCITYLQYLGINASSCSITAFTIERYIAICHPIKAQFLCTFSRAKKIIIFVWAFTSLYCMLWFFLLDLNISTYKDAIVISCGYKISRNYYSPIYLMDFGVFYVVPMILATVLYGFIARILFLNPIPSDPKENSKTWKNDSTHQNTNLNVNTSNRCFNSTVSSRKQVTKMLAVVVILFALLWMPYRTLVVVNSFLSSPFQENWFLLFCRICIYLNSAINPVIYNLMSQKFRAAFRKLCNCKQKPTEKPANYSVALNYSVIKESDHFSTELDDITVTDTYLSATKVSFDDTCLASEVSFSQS

With `C=CC(C)CCC=C(C)C` (centres undefined), the Potency result in assay [1], in [2] and in [3] was “inactive” each time. Further, the outcome in [4], in [5], in assay [6], in assay [7] and in assay [8] was inactive.
`COC(=O)C(C)(C)C`: the Potency result in assay [1] and in assay [2] was “inactive” throughout. The outcome in assay [4], in assay [5], in assay [6], in assay [7] and in assay [8] was inactive.
Regarding `CC(Cc1ccccc1)(NC(=O)CN)c1ccccc1` (centres undefined), the Potency result in [1], in assay [2], in assay [9] and in [3] was “inactive” in each case. The outcome in [4], in assay [5] and in assay [6] was inactive.
`Nc1ncnc2c1ncn2[C@@H]1O[C@H](CO)[C@@H](O)[C@H]1O`: the Potency result in assay [1], in assay [2] and in assay [9] was “inactive” in each case. Besides, the result in [5], in assay [6], in assay [7] and in assay [8] was inactive.
For the compound `Nc1cccc2c(=O)[nH][nH]c(=O)c12`, the Potency result in [1] and in assay [2] was “inactive” in each case. Further, the compound was called inactive in assay [4], in [5] and in assay [6].
As for `FC(F)(Cl)C(F)(Cl)Cl`, the Potency result in [1], in assay [10] and in [3] was “inactive” in each case. Also, the compound was classed as inactive in assay [4], in assay [5], in assay [6], in assay [7] and in [8].
As to `CCCCOc1ccc(N)cc1`, the Potency entry in assay [1], in [2], in assay [9] and in assay [3] was “inactive” each time. Further, the call in [4], in assay [5], in assay [6], in assay [7] and in [8] was inactive.
Take `O=C(O)c1ccc(O)c(O)c1`: the Potency entry in assay [1], in [2], in assay [9] and in assay [3] was “inactive” in each case. In addition, the compound was called inactive in assay [4], in assay [5], in [6], in assay [7] and in assay [8].
For the compound `COc1ccc(/C=C/c2cc(OC)cc(=O)o2)cc1`, the Potency result in assay [1] and in [2] was “inactive” in each case. Further, the compound was classed as inactive in assay [4], in assay [5], in [6], in assay [7] and in assay [8].
With `C/C(=C(\CCO)SS/C(CCO)=C(\C)N(C=O)Cc1cnc(C)nc1N)N(C=O)Cc1cnc(C)nc1N`, the Potency entry in assay [1], in assay [2], in [9] and in [3] was “inactive” throughout. The outcome in [4], in assay [5], in assay [6], in assay [7] and in [8] was inactive.
With `CCc1cnc(C(=O)O)c(C(=O)O)c1`, the Potency result in [1], in [2] and in assay [3] was “inactive” in each case. For the same compound, the result in [4], in [5], in [6], in assay [7] and in [8] was inactive.
As to `O=C(O)c1cccc(C(=O)O)c1C(=O)O`, the Potency result in assay [1], in [2] and in assay [9] was “inactive” throughout. The Potency in assay [3] is 34.7 µM (active). The call in [4], in assay [5], in assay [6], in [7] and in [8] was inactive.
With `CC(C(=O)O)c1ccc(/C=C2\CCCCC2=O)cc1` (centres undefined), the Potency result in assay [1], in [2], in assay [9] and in [3] was “inactive” in each case. Besides, the outcome in assay [4], in assay [5] and in assay [6] was inactive.
Take `O=P(c1ccccc1)(c1ccccc1)c1ccccc1`: the Potency result in [1], in assay [2] and in assay [3] was “inactive” each time. The compound was classed as inactive in assay [4], in [5], in [6], in [7] and in [8].
Consider `CC(C)Oc1ccccc1O`, for which the Potency entry in assay [1], in assay [2] and in assay [9] was “inactive” each time. Further, the compound was classed as inactive in [5], in assay [6], in [7] and in assay [8].
For `CCCCOC(=O)C(C)Oc1ccc(Oc2ccc(C(F)(F)F)cn2)cc1` (centres undefined), the Potency result in assay [1], in [2], in [9] and in assay [3] was “inactive” each time. The outcome in assay [5] and in [6] was inactive.
As to `Cc1c(Cl)cccc1[N+](=O)[O-]`, the Potency entry in [1], in assay [2] and in assay [9] was “inactive” throughout. The outcome in [4], in [5], in assay [6], in assay [7] and in assay [8] was inactive.
`Clc1cccc(C(c2ccc3nc[nH]c3c2)n2ccnc2)c1` (centres undefined): the Potency result in [1], in assay [2], in assay [9] and in assay [3] was “inactive” throughout. For the same compound, the call in assay [4], in assay [5], in [6], in assay [7] and in assay [8] was inactive.
Take `Nc1ccc(-c2ccc(F)cc2)cc1`: the Potency result in assay [1], in [9] and in assay [3] was “inactive” each time. Besides, the Potency in assay [2] is 6.11 µM (active). In addition, the compound was classed as inactive in [4], in assay [5], in [6], in assay [7] and in assay [8].
As for `CCc1ccc2c(c1)C(=O)c1ccccc1C2=O`, the Potency entry in assay [1], in [10] and in assay [3] was “inactive” each time. Also, the compound was called inactive in assay [4], in [5], in assay [6], in assay [7] and in assay [8].
Consider `O=C1CCCN1CCO`, for which the Potency entry in [1] and in assay [10] was “inactive” each time. Also, the result in assay [4], in assay [5], in assay [6], in assay [7] and in assay [8] was inactive.
Take `Nc1ccccc1Nc1ccccc1`: the result in assay [4], in [5], in assay [6], in assay [7] and in assay [8] was inactive.
For the compound `CC1=C(C)C(=O)C(CCCCC#CCCCC#CCO)=C(C)C1=O`, the Potency result in assay [10] is “inactive”. For the same compound, the compound was classed as inactive in [4], in [5], in assay [6], in assay [7] and in assay [8].
Take `CC(C)C/C=C(\C=O)c1ccccc1`: the Potency entry in assay [10], in assay [2], in assay [9] and in [3] was “inactive” in each case. Further, the call in assay [4], in assay [5], in assay [6], in assay [7] and in assay [8] was inactive.
For the compound `CO[C@@H]1COCC[C@@H]1N[C@@H]1CC[C@@](C(=O)N2CCc3ncc(C(F)(F)F)cc3C2)(C(C)C)C1`, the Potency result in assay [1] and in assay [9] was “inactive” throughout. Further, the compound was classed as inactive in [4], in assay [5], in [6], in [7] and in [8].
With `CC1(COc2ccc(CC3SC(=O)NC3=O)cc2)CCCCC1` (centres undefined), the Potency result in [1] was “inactive”. The compound was called inactive in assay [4], in assay [5], in assay [6], in assay [7] and in [8].
On to `Clc1cc(Cl)c2c(c1)N=C1CCCCCN1C2`, for which the Potency result in assay [10] and in assay [3] was “inactive” throughout. Besides, the call in assay [4], in assay [5], in assay [7] and in [8] was inactive.
Take `O=C1c2ccccc2C(=O)C1c1ccc2ccccc2n1`: the Potency entry in assay [10], in assay [2] and in [9] was “inactive” each time. For the same compound, the compound was called inactive in [4], in assay [5], in assay [6], in assay [7] and in assay [8].
